# Laboratory results reported in PMC4336329 (PLoS ONE, 2015).
# About 2,200 (0.71%) of roughly 310,000 compounds showed an effect of 50% or more. Effects have a minus sign here. Only a selection was taken, and strong results are over-represented in it overall.
# Target: human ether-à-go-go-related gene (hERG) potassium channel (human, UniProt Q12809)
# Assay: primary screen, population patch clamp on CHO cells stably expressing hERG; higher = less effect of the substance
# Method: Briefly, Chinese hamster ovary (CHO) cells stably expressing the hERG channel were dislodged from tissue culture flasks and dispensed into PPC plates. […] During the recording, background leak currents were estimated by a 100 ms step to -80 mV from an initial holding potential of -70 mV and subtracted from the subsequent current measurement. The campaign was conducted in two phases using slight differences in recording protocol. In the first phase, the initial voltage pulse used a 100 ms step to -30 mV from a holding potential of -70 mV, a 2 s conditioning step to +25 mV, and a 2 s test step to -30 mV. During the second phase of the screen, the potential during the conditioning step was raised to +45 mV. In both phases of the campaign, a secondary voltage pulse was applied using the same parameters as the second phase initial pulse. The initial and secondary pulses were applied in the absence of compound, and upon application of 1 μM and 10 μM test concentrations. Small molecule effects on hERG current density were quantified by […].
# Sequence of human ether-à-go-go-related gene (hERG) potassium channel (Q12809 whole entry, looked up): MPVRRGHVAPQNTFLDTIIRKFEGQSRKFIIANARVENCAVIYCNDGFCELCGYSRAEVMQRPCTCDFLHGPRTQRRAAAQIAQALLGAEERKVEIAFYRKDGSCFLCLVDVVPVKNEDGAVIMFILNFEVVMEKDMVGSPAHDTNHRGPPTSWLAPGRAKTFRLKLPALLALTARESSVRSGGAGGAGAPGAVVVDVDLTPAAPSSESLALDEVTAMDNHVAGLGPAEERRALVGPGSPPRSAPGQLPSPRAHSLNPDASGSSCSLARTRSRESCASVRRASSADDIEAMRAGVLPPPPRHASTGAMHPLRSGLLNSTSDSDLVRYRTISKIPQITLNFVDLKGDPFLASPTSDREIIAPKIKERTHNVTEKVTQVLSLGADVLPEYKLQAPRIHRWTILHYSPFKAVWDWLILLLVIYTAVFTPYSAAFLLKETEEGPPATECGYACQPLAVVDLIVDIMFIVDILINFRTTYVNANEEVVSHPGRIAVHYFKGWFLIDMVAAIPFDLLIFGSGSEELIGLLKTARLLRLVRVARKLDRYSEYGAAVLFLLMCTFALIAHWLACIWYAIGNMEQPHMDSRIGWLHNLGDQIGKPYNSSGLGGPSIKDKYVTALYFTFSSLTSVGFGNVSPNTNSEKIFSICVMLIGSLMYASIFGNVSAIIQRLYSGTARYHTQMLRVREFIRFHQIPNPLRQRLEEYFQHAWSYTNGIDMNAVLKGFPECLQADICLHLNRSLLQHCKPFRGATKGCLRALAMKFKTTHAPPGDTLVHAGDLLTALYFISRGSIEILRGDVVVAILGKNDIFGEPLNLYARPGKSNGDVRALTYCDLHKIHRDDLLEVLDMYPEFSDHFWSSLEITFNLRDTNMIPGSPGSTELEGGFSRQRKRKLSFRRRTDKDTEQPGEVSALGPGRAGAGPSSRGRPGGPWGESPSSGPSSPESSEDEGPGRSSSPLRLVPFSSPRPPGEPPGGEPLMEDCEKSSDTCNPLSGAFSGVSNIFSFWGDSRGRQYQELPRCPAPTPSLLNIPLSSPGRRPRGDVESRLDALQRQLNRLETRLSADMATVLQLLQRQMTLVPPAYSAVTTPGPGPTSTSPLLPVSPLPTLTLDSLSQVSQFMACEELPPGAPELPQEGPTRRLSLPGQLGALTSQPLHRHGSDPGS
row,Structure (SMILES),"hERG current change (%, negative = inhibition) at 1uM [%]"
1,COc1cc2c(cc1OC)C(NC(=O)c1ccc(C)cc1)CC2=O (centres unmarked),7.58
2,Cc1ccc(N(CC(=O)NC(C)(C)C)C(=O)CNC(=O)c2cccs2)cc1,7.4
3,O=C(COc1ccc2ccccc2c1)N1CCN(C(=O)c2ccc([N+](=O)[O-])cc2)CC1,-69.3
4,c1ccc(-c2oc3ncnc(NCCN4CCOCC4)c3c2-c2ccccc2)cc1,9.8
5,COCC(=O)Nc1c(C(=O)N2CCCC2)oc2ccccc12,8.9
6,CC(=O)Nc1ccc(C(=O)NC2CCCC2)cc1,6.35
7,CC1CN(C)C(C)CC1OC(=O)C(c1ccccc1)c1ccccc1 (centres unmarked),-68.3
8,COC(=O)c1ccc(CN2CCC(CO)(Cc3cccc(OC)c3)CC2)cc1,-45.3
9,Cc1cc(Cn2nnc3ccccc32)c(O)c(C(C)(C)C)c1,23.6
10,CCCc1cc(C(=O)N2CCCC(N3CCN(c4ccc(F)cc4)CC3)C2)no1 (centres unmarked),-74.1
11,CCc1ccc(CN2CCC(Oc3ccc(C(=O)N4CCCCC4)cc3)CC2)cc1,-61.5
12,COc1ccccc1NC(=S)NC1CCCC1,14.8
13,CCOc1cccc(CN2CCC(n3nccc3NC(=O)CCCc3ccccc3)CC2)c1,9.19
14,CCOC(=O)c1sc2nc(C)nc(NCc3ccccc3)c2c1C,16.7
15,OC(COC(c1ccccc1)c1ccccc1)CN1CCN(c2ccccn2)CC1 (centres unmarked),-73.5
16,CCNc1nc(N)nc(Oc2ccc(OCCOc3ccccc3)nn2)n1,8.36
17,C=CCn1c(SCC(=O)N2CCCC2)nc2c([nH]c3ccccc32)c1=O,5.21
18,O=C(NCc1ccc(Cl)cc1Cl)C(=O)N1CCCCC1,7
19,CCOC(=O)C1(Cc2cccc(OC)c2)CCN(Cc2ccccc2OC)CC1,-18.5
20,O=C(Nc1ccnn1C1CCN(Cc2ccccn2)CC1)c1cccc(F)c1,6.56
21,COC(=O)c1cc(S(=O)(=O)NCC2CCN(Cc3cccc(Cl)c3)CC2)c[nH]1,5.82
22,CN(C)/C=N/c1cc(=O)[nH]c(=O)n1CC1CC1,17.1
23,CCCc1nnc(NC(=O)c2nc(S(=O)(=O)Cc3cccc(C)c3)ncc2Cl)s1,21
24,CCC(=O)Nc1ccc(Oc2ccc3c(c2)C(=O)N(c2ccc(O)cc2)C3=O)cc1,13.7

row,Structure (SMILES),"hERG current change (%, negative = inhibition) at 1uM [%]"
1,O=C(NCCN1CCOCC1)/C(=C\c1ccc(Br)cc1)NC(=O)c1cccs1,-54
2,COc1ccc(-c2[nH]ncc2CN2CCCC(C(=O)c3ccc(OC)cc3OC)C2)cc1 (centres unmarked),-47.3
3,CN1C(=O)[C@@H]2[C@H](C1=O)[C@@H]1C(=O)Nc3ccccc3C(=O)N1[C@@H]2c1ccc(Br)cc1,-16.7
4,COc1ccc(OCC(=O)N2CCN(C(=O)COc3ccccc3)CC2)cc1,-24.7
5,O=C(NCC(=O)N1CC=C(c2ccccc2)CC1)c1ccco1,-50.9
6,O=C(N/C(=C\c1cccc([N+](=O)[O-])c1)C(=O)N1CCOCC1)c1cccc(Br)c1,7.37
7,CN(C)CCN(Cc1ccccc1)c1ccccn1.Cl,-19.1
8,COc1ccc(OCCNC(=O)/C=C/c2ccc([N+](=O)[O-])cc2)cc1,-59.9
9,CCOc1ccc(/C=N/NC(=O)C2CC2)cc1OC,19.1
10,COc1cccc(CNC(=O)CCC2CCCN(c3cc(C)nc(N)n3)C2)c1 (centres unmarked),-18.3
11,O=C(CCCN1CCC(C(=O)c2ccc(F)cc2)CC1)c1ccc(F)cc1,-86.2
12,COc1cccc(CC2(CO)CCCN(Cc3cn[nH]c3-c3ccc(F)cc3)C2)c1 (centres unmarked),6.39
13,CC1=C(C)C(=O)N(c2ccccn2)C1=O,11.4
14,CCn1c(=N)n(CC(O)COc2ccc(C)cc2)c2ccccc21.Cl (centres unmarked),-16.8
15,O=C(NC1CCN(Cc2ccccc2)CC1)C1CCCN(c2nnc(-n3cccc3)s2)C1 (centres unmarked),-65.2
16,COc1ccc(CCN(C)Cc2ccc(F)cc2F)cc1OC,-2.08
17,O=C(NCCc1ccc(Cl)cc1)c1cccnc1,9.38
18,CC(C)Oc1ccc(CNC(=O)C2CCN(C(=O)N3CCOc4ccccc43)CC2)cc1,6.25
19,CC(C)Cn1c(SCC(=O)N(C)C2CCS(=O)(=O)C2)nc2cc(Cl)ccc2c1=O (centres unmarked),4.62
20,COc1ccc(-n2c(SCC(=O)Nc3ccccc3)nnc2-c2ccoc2C)cc1,11.7
21,O=Cc1cn(Cc2ccc(F)cc2)c2ccccc12,14.4
22,O=C(Cn1ncc2c1-c1ccccc1OC2)N1CCN(Cc2ccc3c(c2)OCO3)CC1,-31
23,O=[N+]([O-])c1cccc(CN2CCC(Cc3ccccc3)CC2)c1,-45.6
